Data published in PubChem BioAssay AID1159580 (chemical genetic matrix, 2015).
Screen size: about 5,500 compounds; about 2,000 (36%) were called active. Roughly 18% stayed inconclusive and do not appear here. Cut-off read from the data, not from the text of the source: active = normalized growth mostly below about 0.91 (no sharp cut-off); inconclusive = no clear call, values can overlap the other calls; inactive = mostly above about 0.92. The list shows a part of the results.

Assay: chemical genetic growth profiling, strain panel (AID 1159580);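 note: tested at 20 µM; growth read once vehicle control cultures reached saturation at 30 °C; 1 = growth at the plate median or of vehicle wells; lower values mean less growth of the strain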
Settings: growth OD

Measured: normalized growth

Cn1c(=O)c2c(ncn2CCCl)n(C)c1=O
inactive: S. cerevisiae deletion strains, locus YAL013W, strain DEP1, hits give low values 1 | S. cerevisiae deletion strains, locus YBR021W, strain FUR4, hits give low values 0.995 | S. cerevisiae deletion strains, locus YBR229C, strain ROT2, hits give low values 0.997 | S. cerevisiae deletion strains, locus YCL029C, strain bik1, hits give low values 1.03 | S. cerevisiae deletion strains, locus YDL035C, strain GPR1, hits give low values 1 | S. cerevisiae deletion strains, locus YDL074C, strain BRE1, hits give low values 0.999 | S. cerevisiae deletion strains, locus YDL101C, strain DUN1, hits give low values 1.01 | S. cerevisiae deletion strains, locus YDL134C, strain PPH21, hits give low values 1 | S. cerevisiae deletion strains, locus YDL185W, strain tfp1, hits give low values 1.01 | S. cerevisiae deletion strains, locus YDL192W, strain arf1, hits give low values 1.02 | S. cerevisiae deletion strains, locus YDR101C, strain arx1, hits give low values 0.995 | S. cerevisiae deletion strains, locus YDR150W, strain NUM1, hits give low values 0.998 | S. cerevisiae deletion strains, locus YDR162C, strain NBP2, hits give low values 1 | S. cerevisiae deletion strains, locus YDR318W, strain mcm21, hits give low values 1.02 | S. cerevisiae deletion strains, locus YDR388W, hits give low values 1.01 | S. cerevisiae deletion strains, locus YDR502C, strain sam2, hits give low values 1.02 | S. cerevisiae deletion strains, locus YEL061C, strain CIN8, hits give low values 0.998 | S. cerevisiae deletion strains, locus YER110C, hits give low values 1.02 | S. cerevisiae deletion strains, locus YER155C, strain BEM2, hits give low values 0.997 | S. cerevisiae deletion strains, locus YER167W, strain BCK2, hits give low values 1.01 | S. cerevisiae deletion strains, locus YGL078C, strain dbp3, hits give low values 1.02 | S. cerevisiae deletion strains, locus YGL086W, strain mad1, hits give low values 1.01 | S. cerevisiae deletion strains, locus YGL248W, strain PDE1, hits give low values 1 | S. cerevisiae deletion strains, locus YGR078C, strain PAC10, hits give low values 0.975 | S. cerevisiae deletion strains, locus YGR135W, strain pre9, hits give low values 0.995 | S. cerevisiae deletion strains, locus YGR229C, strain SMI1, hits give low values 0.987 | S. cerevisiae deletion strains, locus YGR252W, strain gcn5, hits give low values 1.03 | S. cerevisiae deletion strains, locus YHR030C, strain SLT2, hits give low values 1 | S. cerevisiae deletion strains, locus YHR079C, strain IRE1 (second series), hits give low values 1.02 | S. cerevisiae deletion strains, locus YHR094C, strain hxt1, hits give low values 1.01 | S. cerevisiae deletion strains, locus YHR129C, strain ARP1, hits give low values 1 | S. cerevisiae deletion strains, locus YHR200W, strain rpn10, hits give low values 1.03 | S. cerevisiae deletion strains, locus YIL066C, strain RNR3, hits give low values 1.02 | S. cerevisiae deletion strains, locus YIL073C, strain SPO22, hits give low values 1.08 | S. cerevisiae deletion strains, locus YIL125W, strain kgd1, hits give low values 1.02 | S. cerevisiae deletion strains, locus YIR030C, strain dcg1, hits give low values 1.03 | S. cerevisiae deletion strains, locus YJL095W, strain BCK1, hits give low values 0.992 | S. cerevisiae deletion strains, locus YJL134W, strain LCB3, hits give low values 1.01 | S. cerevisiae deletion strains, locus YJL168C, strain set2, hits give low values 1.02 | S. cerevisiae deletion strains, locus YJL187C, strain SWE1 (second series), hits give low values 1 | S. cerevisiae deletion strains, locus YJR043C, strain POL32, hits give low values 0.998 | S. cerevisiae deletion strains, locus YJR075W, strain HOC1, hits give low values 0.987 | S. cerevisiae deletion strains, locus YKL009W, strain mrt4, hits give low values 1.03 | S. cerevisiae deletion strains, locus YKL068W, hits give low values 1.02 | S. cerevisiae deletion strains, locus YKL085W, strain MDH1 (second series), hits give low values 1.01 | S. cerevisiae deletion strains, locus YKL085W, strain MDH1, hits give low values 1.01 | S. cerevisiae deletion strains, locus YKL190W, strain CNB1, hits give low values 1 | S. cerevisiae deletion strains, locus YKR001C, strain vps1, hits give low values 1.01 | S. cerevisiae deletion strains, locus YLR039C, strain RIC1, hits give low values 1.04 | S. cerevisiae deletion strains, locus YLR058C, strain SHM2, hits give low values 1.01 | S. cerevisiae deletion strains, locus YLR102C, strain apc9, hits give low values 1.03 | S. cerevisiae deletion strains, locus YLR262C, strain YPT6, hits give low values 1.05 | S. cerevisiae deletion strains, locus YLR268W, strain sec22, hits give low values 0.994 | S. cerevisiae deletion strains, locus YLR330W, strain CHS5, hits give low values 1.01 | S. cerevisiae deletion strains, locus YLR342W, strain FKS1 (second series), hits give low values 1.01 | S. cerevisiae deletion strains, locus YLR371W, strain rom2, hits give low values 1.03 | S. cerevisiae deletion strains, locus YLR418C, strain cdc73, hits give low values 0.992 | S. cerevisiae deletion strains, locus YML016C, strain PPZ1, hits give low values 1 | S. cerevisiae deletion strains, locus YML032C, strain rad52, hits give low values 1.03 | S. cerevisiae deletion strains, locus YML124C, strain tub3, hits give low values 1.02 | S. cerevisiae deletion strains, locus YMR078C, strain ctf18, hits give low values 1.02 | S. cerevisiae deletion strains, locus YMR223W, strain ubp8, hits give low values 1.04 | S. cerevisiae deletion strains, locus YMR263W, strain SAP30, hits give low values 0.995 | S. cerevisiae deletion strains, locus YMR307W, strain GAS1, hits give low values 0.996 | S. cerevisiae deletion strains, locus YNL067W, strain RPL9B, hits give low values 1.01 | S. cerevisiae deletion strains, locus YNL128W, strain TEP1, hits give low values 0.999 | S. cerevisiae deletion strains, locus YNL153C, strain GIM3, hits give low values 0.988 | S. cerevisiae deletion strains, locus YNL233W, strain BNI4, hits give low values 0.994 | S. cerevisiae deletion strains, locus YNL250W, strain rad50, hits give low values 1.04 | S. cerevisiae deletion strains, locus YNL271C, strain bni1, hits give low values 1.02 | S. cerevisiae deletion strains, locus YNL298W, strain CLA4, hits give low values 1.03 | S. cerevisiae deletion strains, locus YNL307C, strain MCK1, hits give low values 1.03 | S. cerevisiae deletion strains, locus YNL322C, strain KRE1, hits give low values 1 | S. cerevisiae deletion strains, locus YNR052C, strain pop2, hits give low values 1.04 | S. cerevisiae deletion strains, locus YOL006C, strain TOP1, hits give low values 1.03 | S. cerevisiae deletion strains, locus YOL012C, strain htz1 0.951 | S. cerevisiae deletion strains, locus YOL147C, strain pex11, hits give low values 1.01 | S. cerevisiae deletion strains, locus YOR061W, strain CKA2, hits give low values 1.01 | S. cerevisiae deletion strains, locus YOR069W, strain VPS5, hits give low values 1 | S. cerevisiae deletion strains, locus YOR136W, strain idh2, hits give low values 1.02 | S. cerevisiae deletion strains, locus YOR144C, strain elg1, hits give low values 1.01 | S. cerevisiae deletion strains, locus YOR184W, strain ser1, hits give low values 1.03 | S. cerevisiae deletion strains, locus YOR316C, strain cot1, hits give low values 1.02 | S. cerevisiae deletion strains, locus YPL055C, strain LGE1, hits give low values 0.999 | S. cerevisiae deletion strains, locus YPL241C, strain CIN2, hits give low values 1 | S. cerevisiae deletion strains, locus YPR119W, strain clb2, hits give low values 1.01 | S. cerevisiae deletion strains, locus YPR141C, strain kar3, hits give low values 1.02 | S. cerevisiae deletion strains, locus YPR163C, strain tif3, hits give low values 1.01 | S. cerevisiae deletion strains, locus YPR167C, strain met16, hits give low values 1.02 | S. cerevisiae deletion strains, strain wtn01, hits give low values 0.997 | S. cerevisiae strains, strain wild type, hits give low values 1
